Data from PubChem BioAssay (NCI).
Compounds without any hit were thinned out: in the full panel of roughly 83,000, 20% have a hit.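 Cells were grown in 96-well plates and exposed to the test compound at a single concentration for 48 hours; results are reported as percent growth, with values below 10 considered active.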 Unmarked numbers belong to inactive results. Active and inactive are the calls of the source.

Assays:
Experiment in all cases: NCI-60 one-dose screen, 48 h (100 = growth as untreated, 0 = no growth, -100 = all killed)
Details in all cases: 10 µM unless noted
[1] = test system: NCI-H23 lung
[2] = test system: NCI-H226 lung
[3] = test system: NCI-H322M lung
[4] = test system: HOP-62 NSCLC
[5] = test system: NCI-H460 lung
[6] = test system: HOP-92 NSCLC
[7] = test system: NCI-H522 lung
[8] = test system: A549/ATCC NSCLC
[9] = test system: 786-0 renal
[10] = test system: COLO 205 colon
[11] = test system: DU-145 prostate
[12] = test system: K-562 leukemia
[13] = test system: MALME-3M melanoma
[14] = test system: MDA-MB-231 breast
[15] = test system: RXF 393 renal
[16] = test system: SF-268 CNS
[17] = test system: SF-295 CNS
[18] = test system: SF-539 CNS
[19] = test system: UACC-257 melanoma
[20] = test system: M14 melanoma

Work on `CNC(=O)c1cc(-c2ccc(NC(=S)Nc3cccc(C(F)(F)F)c3)cc2)nc2cccnc12` yielded a growth [1] of 92.4%, a growth [2] of 95.8% and a growth [3] of 96.1%. For the same molecule, the growth [4] was 102%, the growth [5] was 99.4% and the growth [6] was 85%. The growth [7] was 89.7%, the growth [8] was 96.9% and the growth [9] was 96.7%. The growth [10] was 104%, the growth [11] was 103% and the growth [12] was 90.8%. It also gave a growth [13] of 112%, a growth [14] of 96.5% and a growth [15] of 107%. It also gave a growth [16] of 106%, a growth [17] of 93.3% and a growth [18] of 100%. The growth [19] was 104% and the growth [20] was 99.3%.
`CNCCN(C)c1ccc(Nc2cc(NC3CC3)n3ncc(C#N)c3n2)cc1NC(C)=O` was tested, and the growth [1] was -5.36% (active), the growth [2] was 10.6% and the growth [3] was 10.5%. For the same molecule, the growth [4] was 13.4%, the growth [5] was 8.31% (active) and the growth [6] was -9.1% (active). For the same molecule, the growth [7] was -35.4% (active), the growth [8] was 12% and the growth [9] was 12.8%. For the same molecule, the growth [10] was 4.36% (active), the growth [11] was 17.5% and the growth [12] was 10.7%. The growth [13] was -5.08% (active), the growth [14] was -6.44% (active) and the growth [15] was -24.5% (active). For the same molecule, the growth [16] was 7.24% (active), the growth [17] was 12% and the growth [18] was 6.65% (active). For the same molecule, the growth [19] was 8.4% (active) and the growth [20] was -20.6% (active).
For `Cc1[nH]c(C(=O)Nc2ccc(S(=O)(=O)N3CCCCC3)cc2OCCOCCOCCOCCOCCOCCOCCOCCOCCOc2cc(S(=O)(=O)N3CCCCC3)ccc2NC(=O)c2[nH]c(C)c3c2CCCCC3=O)c2c1C(=O)CCCC2`, the growth [1] was 20.8%, the growth [2] was -2.37% (active) and the growth [3] was 34.1%. For the same molecule, the growth [4] was 12.5%, the growth [5] was 35.6% and the growth [6] was 16.9%. For the same molecule, the growth [7] was 0.322% (active), the growth [8] was 24.1% and the growth [9] was 40.2%. The growth [10] was -30.3% (active), the growth [11] was 47.3% and the growth [12] was 19.2%. The growth [13] was 3.69% (active), the growth [14] was 11.6% and the growth [15] was 47%. The growth [16] was 44.3%, the growth [17] was 30.8% and the growth [18] was 14.1%. The growth [19] was -27% (active) and the growth [20] was 14%.
`COc1ccc2[nH]cc(/C=N/Nc3ccnc4cc(Cl)ccc34)c2c1` was tested, and the growth [1] was -91.8% (active), the growth [2] was -78.7% (active) and the growth [3] was -100% (active). The growth [4] was -56.7% (active), the growth [5] was -78.1% (active) and the growth [6] was -91.6% (active). The growth [7] was -62.4% (active), the growth [8] was -49.2% (active) and the growth [9] was -92.3% (active). For the same molecule, the growth [10] was -56.7% (active), the growth [11] was -98.9% (active) and the growth [12] was -4.83% (active). The growth [13] was -97.7% (active), the growth [14] was -93.9% (active) and the growth [15] was -100% (active). For the same molecule, the growth [16] was -60.7% (active), the growth [17] was -100% (active) and the growth [18] was -100% (active). The growth [19] was -84.2% (active) and the growth [20] was -79.7% (active).
